A selection: hits, their analogues and other compounds. The true share with any hit is near 10%.
3T3 cytotox – kills NIH 3T3 cells; NIH 3T3 viability, CellTiter-Glo ATP luminescence, 48-72 h; Potency, µM (top dose mostly 96.7 µM), actives largely listed as inhibitors; 4.3% of 94,000 active; AID 1345082; note: nearly all actives have a fitted effect of over 55% in size
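ATP-dependent luminescence (CellTiter-Glo) served as the viability signal for NIH 3T3 cells treated with compound for 48 or 72 hr at 37 °C.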
GPT2 inhibitor – blocks human glutamate pyruvate transaminase 2 | AID 1671188 | Q8TD30 | Potency, µM (top dose mostly 57.7 µM), hits mostly inhibitors | Recombinant GPT2, coupled pyruvate oxidase/HRP Amplex Red fluorescence | 0.25% of 100,000 active; note: nearly all actives have a fitted effect of over 60% in size
Target sequence (Q8TD30 whole entry, looked up): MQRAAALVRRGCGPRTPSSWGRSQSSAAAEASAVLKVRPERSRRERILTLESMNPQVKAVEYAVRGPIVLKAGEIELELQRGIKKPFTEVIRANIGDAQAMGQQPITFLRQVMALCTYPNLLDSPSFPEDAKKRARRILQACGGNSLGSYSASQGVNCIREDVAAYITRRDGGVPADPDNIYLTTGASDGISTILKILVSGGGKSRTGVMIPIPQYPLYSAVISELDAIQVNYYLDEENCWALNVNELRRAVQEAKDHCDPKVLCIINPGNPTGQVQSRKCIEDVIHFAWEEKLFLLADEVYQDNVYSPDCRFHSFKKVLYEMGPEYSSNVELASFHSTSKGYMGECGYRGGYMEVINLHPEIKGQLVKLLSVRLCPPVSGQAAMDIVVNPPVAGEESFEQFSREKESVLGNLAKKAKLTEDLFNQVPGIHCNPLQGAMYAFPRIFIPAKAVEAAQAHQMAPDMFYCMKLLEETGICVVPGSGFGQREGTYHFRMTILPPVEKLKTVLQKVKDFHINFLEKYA
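Fluorescence read-out: pyruvate from GPT2 turnover coupled to pyruvate oxidase, HRP and Amplex Red (0.2mM ThPP, 0.2U/mL PO and HRP, 50uM Amplex final). Substrates 250uM a-KG, 2mM L-alanine; enzyme 10ng/uL; 30 min RT.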
HEK293 tox – HEK 293 cell cytotoxicity | HEK 293 viability, ATP luminescence (CellTiter-Glo), 48-72 h | Potency, µM (doses to about 115 µM), most hits filed as inhibitors | 6.6% of 94,000 active | AID 1345083; note: nearly all actives have a fitted effect of over 60% in size
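Pintool-delivered compounds were incubated with HEK 293 cells (250 cells/well) at 37 degree Celsius for 48 or 72 hr. ATP-dependent luminescence (CellTiter-Glo) then reported remaining viable cells.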
FLuc inh-1 – blocks purified firefly luciferase enzyme activity; P08659; 2.5% of 76,000 active; Potency, µM (series often up to 115 µM), usual class: inhibitors; purified P. pyralis luciferase, luminescence, biochemical; note: nearly all actives have a fitted effect of over 65% in size
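Inhibitors were tested against purified firefly luciferase in a biochemical, low-substrate format (both substrates at 10uM) and luminescence measured with a CCD imager.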
hNpr1 antagonist – blocks ANP-stimulated signaling of human Npr1 receptor; 1.6% of 76,000 active; Potency, µM (series often up to 46.3 µM), actives largely listed as inhibitors; HEK293 hNpr1 GloSensor cGMP, ANP-stimulated luminescence; calls by dose curve; note: nearly all actives have a fitted effect of over 60% in size
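Compound pre-incubated 30 min at room temperature on GloSensor-loaded HEK293 cells stably carrying hNpr1 and the pGS-40F cGMP biosensor. Stimulation uses hNppA at 0.1 nM final; luminescence is taken at baseline and 20 min post-agonist.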
FLuc SDR -ATP – stabilizes firefly luciferase without ATP | Purified FLuc-C-HiBiT, Nano-Glo HiBiT luminescence, no ATP | AID 1963318 | 7.8% of 1,300 active | Potency, µM (series often up to 32.7 µM), usual class: activators | shares compounds with FLuc inh-1; note: nearly all actives have a fitted effect of over 55% in size
FLuc SDR ATP – firefly luciferase binding stabilization, ATP added | 8.7% of 1,300 active | Potency, µM (top dose mostly 32.7 µM), hits mostly activators | shares compounds with FLuc inh-1 | purified FLuc-C-HiBiT + ATP, HiBiT complementation luminescence;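 note: signal reports ligand binding via conformational change of the enzyme rather than luciferase catalysis; nearly all actives have a fitted effect of over 55% in size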
FLuc inh-2 – firefly luciferase enzyme inhibition. shares compounds with FLuc inh-1. purified FLuc-C-HiBiT enzyme, luciferin luminescence. Potency, µM (highest dose often 32.7 µM), usual class: inhibitors. 42% of 1,300 active. AID 1963320; note: nearly all actives have a fitted effect of over 70% in size
Hits are given with their value; – = inactive; ? = inconclusive; · = not tested or not shown. Unless noted, calls come from the whole dose curve; as a rule, active = well fitted curve in the direction sought with a large enough effect; inconclusive = small, poorly fitted or top-dose-only effect, or another doubt; inactive = no such curve, though single readings can be large; an effect the other way counts as inactive or inconclusive.

SMILES	3T3 cytotox	GPT2 inhibitor	HEK293 tox	FLuc inh-1	hNpr1 antagonist	FLuc SDR -ATP	FLuc SDR ATP	FLuc inh-2
OC1CCN(c2ncnc3c2cnn3-c2ccccc2)CC1	·	·	·	·	·	–	?	?
COc1ccc(C(=O)NC2CCN(C(=O)c3ccc(-c4ccccc4OC)cc3)CC2)cc1	?	–	?	·	·	·	·	·
CC(=O)NCCNC(=O)c1ccc2c(=O)n(CCc3ccccc3)c(=O)[nH]c2c1	·	·	·	·	·	–	–	?
O=C(Nc1ccccn1)[C@@H]1C[C@@H](c2ccc(F)cc2)N(Cc2ccccc2)C1	?	–	?	–	?	·	·	·
COc1ccc(-c2noc(Nc3cc(OC)cc(OC)c3)n2)cc1	?	–	?	?	–	·	·	·
O=C(NC1CC1)c1ccc2oc(-c3ccnc(Cl)c3)nc2c1	?	–	?	·	·	·	·	·
COc1ccc(-c2cc(N3CCN(C(=O)c4cccc(Br)c4)CC3)n[nH]2)cc1	?	–	?	–	?	·	·	·
O=C(Nc1ccccc1)N1CCc2nc(C3CC3)nc(-c3ccc(Cl)cc3)c2C1	?	–	?	–	–	–	–	–
Cc1ccc(C2Cn3nnc(C(=O)N4CCC(C(=O)NC5CCCCCC5)CC4)c3CO2)cc1 (centres undefined)	–	–	?	?	–	·	·	·
O=C(N[C@@H]1CN(Cc2cc(F)cc(F)c2)C[C@H]1CO)c1ccccc1	–	–	–	–	–	·	·	·
CCOc1ccc(-c2cc3c(=O)n(CCNC(=O)c4ccc(C#N)cc4)ccn3n2)cc1	–	–	–	?	–	·	·	·
O=C(NCC1CC1)c1cccc(OC2CN(Cc3ccc(OC(F)(F)F)cc3)C2)c1	?	–	?	–	–	·	·	·
COc1ccc(Nc2ccnc(N3CCCC(C(=O)N4CCC(c5ccccc5)CC4)C3)n2)cc1 (centres undefined)	?	–	?	·	·	·	·	·
O=C(c1cc(-c2ccccc2)n[nH]1)N1CCC(N2CC3CC(C2)[C@H]2CCCC(=O)N2C3)CC1 (some centres undefined)	–	–	–	–	–	·	·	·
Cc1ccc(-c2noc([C@@H]3Cc4nc[nH]c4CN3C(=O)Nc3cccc(F)c3)n2)cc1	?	–	79.4µM	10µM	?	–	–	?
COc1ccc(NC(=O)N2CCc3c(C(=O)NCCN4CCCCCC4)cccc32)cc1	–	–	?	1.6µM	10µM	?	0.79µM	0.56µM
CC1=C(C(=O)NCC2CCCCC(=O)N2)C2(CCCCC2)OC1=O (centres undefined)	–	–	–	·	·	·	·	·
Cc1cc(-c2nc(-c3ccc(OC(F)(F)F)cc3)no2)nn1Cc1ccnc(N2CCN(C3CC3)CC2)c1	·	–	·	·	·	·	·	·
COc1ccc2c(c1)C(COCc1ccc(C(=O)O)cc1)CC(C)(C)O2 (centres undefined)	?	·	–	·	·	·	·	·
O=C(Nc1nn(-c2cccc(F)c2)c2cccc(N3CCOCC3)c12)C1CCC1	?	–	45µM	7.9µM	?	?	–	?
COc1cccc2cc(-c3nnc(-c4ccc(Cl)cc4)o3)c(=O)oc12	·	·	·	·	·	–	?	?
COc1c(C)cccc1C(=O)Nc1ccc(-c2nc3ccccc3s2)c(Cl)c1	·	·	·	·	·	–	–	–
COc1ccc(CCNc2nc3ccccc3c3nc(-c4cccc(C)c4)nn23)cc1OC	·	·	·	·	·	–	–	?
COc1ccc(-c2noc(N3CCc4ccccc43)n2)cc1	–	–	–	1.6µM	?	–	?	3.1µM
O=C(O)c1ccc(-c2noc(-c3ccccc3Cl)n2)cc1	·	·	·	·	·	–	1.57µM	1.11µM
Cc1ccc(-n2nc(C)c([C@H]3C=C[C@@H](O)C3)c2C)cc1Cl	?	–	?	1.12µM	17.8µM	–	?	12.8µM
O=C(NC1CCCC1)N1c2ccccc2CC1c1noc(C2CCOCC2)n1 (centres undefined)	–	–	?	5.01µM	–	–	–	?
CNC(=O)CCn1ncc2cc(OCc3ccccc3-c3c(Cl)cccc3OC)ccc21	?	–	?	–	–	·	·	·
COc1cccc(-c2ccc(CN3CCCC3C(=O)NCc3ccc(F)cc3)cc2)c1 (centres undefined)	?	–	?	·	·	·	·	·

From PubChem
